# Results as given in ChEMBL document CHEMBL1961873, “Compounds: GSK PKIS; Assays: Nanosyn kinase panel” (2012).
# Tests used:
# [1] = molecular target: T1, Inhibitor of nuclear factor kappa-B kinase subunit epsilon (Homo sapiens) (UniProt Q14164); details: at 1 µM;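 also: reported values are averaged percent inhibition figures against human IKKε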
# T1 sequence (whole entry): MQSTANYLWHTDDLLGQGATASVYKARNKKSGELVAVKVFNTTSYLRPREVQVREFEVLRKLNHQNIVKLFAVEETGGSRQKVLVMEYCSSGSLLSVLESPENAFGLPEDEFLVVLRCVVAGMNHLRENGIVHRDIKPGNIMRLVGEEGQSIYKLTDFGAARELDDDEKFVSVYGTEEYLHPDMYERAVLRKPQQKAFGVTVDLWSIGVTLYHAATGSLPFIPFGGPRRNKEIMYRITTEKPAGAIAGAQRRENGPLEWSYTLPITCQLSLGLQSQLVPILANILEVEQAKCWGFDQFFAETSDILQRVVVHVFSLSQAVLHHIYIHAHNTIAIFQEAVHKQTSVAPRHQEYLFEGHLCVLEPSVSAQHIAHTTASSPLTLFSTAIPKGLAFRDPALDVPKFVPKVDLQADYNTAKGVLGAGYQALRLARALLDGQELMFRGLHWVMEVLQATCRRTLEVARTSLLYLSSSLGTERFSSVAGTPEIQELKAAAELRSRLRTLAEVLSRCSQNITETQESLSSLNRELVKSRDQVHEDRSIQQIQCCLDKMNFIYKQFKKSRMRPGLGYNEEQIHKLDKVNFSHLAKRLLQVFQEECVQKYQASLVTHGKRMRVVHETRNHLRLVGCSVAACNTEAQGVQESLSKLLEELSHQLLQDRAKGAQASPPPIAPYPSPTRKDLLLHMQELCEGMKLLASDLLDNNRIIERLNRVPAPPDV
# [2] = molecular target: T2, Serine/threonine-protein kinase Nek1 (Homo sapiens) (UniProt Q96PY6); details: at 0.1 µM
# T2 sequence (whole entry): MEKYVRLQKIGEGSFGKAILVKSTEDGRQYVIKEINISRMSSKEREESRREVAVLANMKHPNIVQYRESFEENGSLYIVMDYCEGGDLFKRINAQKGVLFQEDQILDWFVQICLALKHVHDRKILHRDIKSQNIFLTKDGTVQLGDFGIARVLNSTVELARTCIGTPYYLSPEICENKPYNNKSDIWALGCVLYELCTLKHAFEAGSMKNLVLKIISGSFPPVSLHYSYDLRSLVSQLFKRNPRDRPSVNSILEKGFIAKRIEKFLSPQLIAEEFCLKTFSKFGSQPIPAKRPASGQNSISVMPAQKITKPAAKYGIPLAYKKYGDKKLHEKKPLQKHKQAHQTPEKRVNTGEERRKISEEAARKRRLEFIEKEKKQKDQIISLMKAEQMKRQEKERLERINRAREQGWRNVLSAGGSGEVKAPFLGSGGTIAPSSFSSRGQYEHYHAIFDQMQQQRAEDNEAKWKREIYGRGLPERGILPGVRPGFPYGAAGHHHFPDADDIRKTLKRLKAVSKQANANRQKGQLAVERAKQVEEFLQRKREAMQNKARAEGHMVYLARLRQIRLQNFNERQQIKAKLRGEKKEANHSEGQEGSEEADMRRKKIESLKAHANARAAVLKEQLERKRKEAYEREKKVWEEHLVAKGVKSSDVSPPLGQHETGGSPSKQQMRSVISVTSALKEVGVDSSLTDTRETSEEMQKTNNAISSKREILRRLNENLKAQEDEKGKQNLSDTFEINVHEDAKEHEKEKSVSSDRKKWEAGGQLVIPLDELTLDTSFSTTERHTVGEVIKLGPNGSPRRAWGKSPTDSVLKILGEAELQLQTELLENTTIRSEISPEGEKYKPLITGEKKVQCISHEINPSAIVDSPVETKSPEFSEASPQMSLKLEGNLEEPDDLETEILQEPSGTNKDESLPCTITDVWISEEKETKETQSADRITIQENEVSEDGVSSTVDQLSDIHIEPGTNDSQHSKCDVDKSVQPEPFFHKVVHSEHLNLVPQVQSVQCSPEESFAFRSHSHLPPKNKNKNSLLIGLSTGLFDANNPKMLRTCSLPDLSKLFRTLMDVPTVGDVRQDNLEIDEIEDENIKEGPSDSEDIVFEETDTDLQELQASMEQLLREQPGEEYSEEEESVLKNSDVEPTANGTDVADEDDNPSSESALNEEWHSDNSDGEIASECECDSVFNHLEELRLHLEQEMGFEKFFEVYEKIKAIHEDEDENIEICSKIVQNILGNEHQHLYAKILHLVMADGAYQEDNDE
# [3] = molecular target: T2, Serine/threonine-protein kinase Nek1 (Homo sapiens); details: at 1 µM
# [4] = molecular target: T3, Serine/threonine-protein kinase Nek2 (Homo sapiens) (UniProt P51955); details: at 0.1 µM
# T3 sequence (whole entry): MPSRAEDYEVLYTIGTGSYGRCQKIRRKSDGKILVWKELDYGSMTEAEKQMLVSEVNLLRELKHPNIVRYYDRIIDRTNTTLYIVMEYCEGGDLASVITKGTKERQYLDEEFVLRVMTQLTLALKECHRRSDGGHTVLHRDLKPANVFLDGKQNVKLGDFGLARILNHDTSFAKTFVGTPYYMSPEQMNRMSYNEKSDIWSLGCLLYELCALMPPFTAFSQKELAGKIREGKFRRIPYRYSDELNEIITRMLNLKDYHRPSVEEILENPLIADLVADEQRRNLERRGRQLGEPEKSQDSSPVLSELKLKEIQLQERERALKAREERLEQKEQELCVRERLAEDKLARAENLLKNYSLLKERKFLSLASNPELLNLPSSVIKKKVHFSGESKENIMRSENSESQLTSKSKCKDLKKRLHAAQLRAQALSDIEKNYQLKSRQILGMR
# [5] = molecular target: T3, Serine/threonine-protein kinase Nek2 (Homo sapiens); details: at 1 µM
# [6] = molecular target: Serine/threonine-protein kinase Nek6 (Homo sapiens) (UniProt Q9HC98); details: at 0.1 µM
# [7] = molecular target: Serine/threonine-protein kinase Nek6 (Homo sapiens) (UniProt Q9HC98); details: at 1 µM
# [8] = molecular target: Serine/threonine-protein kinase Nek7 (Homo sapiens) (UniProt Q8TDX7); details: at 0.1 µM
# [9] = molecular target: Serine/threonine-protein kinase Nek7 (Homo sapiens) (UniProt Q8TDX7); details: at 1 µM
# [10] = molecular target: T4, Serine/threonine-protein kinase Nek9 (Homo sapiens) (UniProt Q8TD19); details: at 0.1 µM;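 also: reported value is the mean percent inhibition of NEK9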
# T4 sequence (whole entry): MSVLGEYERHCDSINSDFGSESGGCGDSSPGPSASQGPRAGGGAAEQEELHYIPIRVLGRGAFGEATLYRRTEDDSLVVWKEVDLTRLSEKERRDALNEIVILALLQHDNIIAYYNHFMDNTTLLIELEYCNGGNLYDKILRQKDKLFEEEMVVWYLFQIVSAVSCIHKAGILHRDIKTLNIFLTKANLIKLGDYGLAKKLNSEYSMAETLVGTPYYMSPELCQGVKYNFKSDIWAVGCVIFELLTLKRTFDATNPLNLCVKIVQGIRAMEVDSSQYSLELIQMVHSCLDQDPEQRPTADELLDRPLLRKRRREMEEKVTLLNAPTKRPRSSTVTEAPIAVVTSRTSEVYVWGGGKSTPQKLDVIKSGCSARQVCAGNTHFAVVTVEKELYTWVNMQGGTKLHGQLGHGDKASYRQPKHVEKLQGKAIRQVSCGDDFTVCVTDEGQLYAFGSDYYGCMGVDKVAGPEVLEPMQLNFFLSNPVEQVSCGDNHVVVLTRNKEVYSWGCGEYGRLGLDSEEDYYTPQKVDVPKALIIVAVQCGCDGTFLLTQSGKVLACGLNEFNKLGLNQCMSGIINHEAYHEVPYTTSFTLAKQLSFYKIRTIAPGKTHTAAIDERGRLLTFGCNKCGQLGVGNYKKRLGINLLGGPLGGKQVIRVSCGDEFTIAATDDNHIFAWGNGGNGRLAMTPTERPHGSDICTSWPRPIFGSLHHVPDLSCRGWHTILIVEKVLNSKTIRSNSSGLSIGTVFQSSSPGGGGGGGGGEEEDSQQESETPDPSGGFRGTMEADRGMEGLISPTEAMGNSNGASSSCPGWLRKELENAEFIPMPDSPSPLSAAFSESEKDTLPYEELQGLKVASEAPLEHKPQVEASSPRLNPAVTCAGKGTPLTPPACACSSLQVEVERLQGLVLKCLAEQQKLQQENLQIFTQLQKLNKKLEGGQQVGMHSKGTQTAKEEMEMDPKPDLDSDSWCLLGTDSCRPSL
# Chain of Serine/threonine-protein kinase Nek6 (Homo sapiens) (Q9HC98 whole entry): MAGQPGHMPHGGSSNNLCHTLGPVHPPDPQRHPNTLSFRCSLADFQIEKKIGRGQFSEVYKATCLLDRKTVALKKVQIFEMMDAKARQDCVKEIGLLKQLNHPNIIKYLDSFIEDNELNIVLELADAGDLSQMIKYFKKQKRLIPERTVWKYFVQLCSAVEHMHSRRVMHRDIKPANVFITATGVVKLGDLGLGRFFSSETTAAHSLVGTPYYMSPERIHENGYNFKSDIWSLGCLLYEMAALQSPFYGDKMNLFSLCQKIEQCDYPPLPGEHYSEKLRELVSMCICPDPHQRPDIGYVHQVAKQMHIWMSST
# Chain of Serine/threonine-protein kinase Nek7 (Homo sapiens) (Q8TDX7 whole entry, looked up): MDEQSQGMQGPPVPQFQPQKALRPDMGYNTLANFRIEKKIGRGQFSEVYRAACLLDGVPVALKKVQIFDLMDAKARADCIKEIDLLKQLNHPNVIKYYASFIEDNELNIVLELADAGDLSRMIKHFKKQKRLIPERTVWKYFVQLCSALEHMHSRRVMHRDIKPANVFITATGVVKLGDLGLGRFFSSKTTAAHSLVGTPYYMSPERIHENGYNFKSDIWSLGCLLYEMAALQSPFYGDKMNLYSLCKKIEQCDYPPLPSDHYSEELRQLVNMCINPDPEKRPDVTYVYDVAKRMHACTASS
structure (smiles),measurement,setting,value
O=C1Nc2ccc(-c3cccnc3)cc2C1=Cc1cc(Br)c(O)c(Br)c1,inhibition,[1],92.1%
same,inhibition,[2],2.32%
same,inhibition,[3],0.46%
same,inhibition,[4],4.11%
same,inhibition,[5],2.79%
same,inhibition,[6],4.82%
same,inhibition,[7],0.55%
same,inhibition,[8],5.27%
same,inhibition,[9],4.87%
same,inhibition,[10],6.61%
